Results published in PubChem BioAssay (NCATS).
Results filed as inconclusive are left out. The source made the active and inactive calls. Calls come from the whole dose curve; as a rule, active = well fitted curve in the direction sought with a large enough effect; inconclusive = small, poorly fitted or top-dose-only effect, or another doubt; inactive = no such curve, though single readings can be large; an effect the other way counts as inactive or inconclusive.

Key:
[1] = qHTS for compounds that reverse cellular toxicity of Amyloid beta (A-beta) peptide in yeast: LOPAC Validation Assay (AID 720559);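 note: plate controls were DMSO for no effect and equimolar ferric chloride plus clioquinol rescue for full effect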
Summary of the method: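 Rescue of A-beta toxicity was scored as yeast growth by 600 nm absorbance after 48 hr at 30 C with compound. Normalization used DMSO (negative) and equimolar ferric chloride plus clioquinol (positive).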

[2] = qHTS for Activators of Parkin Expression: LOPAC Validation Assay (NLuc Reporter) (AID 720572;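 note: 0% = DMSO and 100% = positive control compound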)
Summary of the method: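 Neuronal line stably carrying a FLuc/NLuc coincidence reporter under the Parkin promoter, seeded 24 h, then dosed in 7-point series for 24 h at 37 C. NLuc luminescence read after FLuc; normalized to DMSO and positive control (100%).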

[3] = qHTS for Activators of Parkin Expression: LOPAC Validation Assay (FLuc Reporter) (AID 720573;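 note: 0% = DMSO and 100% = positive control compounds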)
Summary of the method: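 FLuc signal from Parkin-promoter coincidence reporter neuronal cells, normalized to DMSO and positive control (100%). Cells (1,500/well) pre-incubated 24 h, then exposed to LOPAC compounds in 7-point dose response for 24 h at 37 C, 5% CO2.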

[4] = biological target: T1, Hexokinase-4 (Homo sapiens) + Glucokinase regulatory protein (Homo sapiens) (UniProt P35557+Q14397); test: qHTS assay for inhibitors of recombinant human GCK-GKRP interaction: Diaphorase-coupled assay (AID 743205)
Summary of the method: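 A kinetic fluorescence read (Ex 525/Em 590 nm, every minute for 30 minutes) tracked resorufin from a G6PDH-diaphorase coupled GCK reaction. It contained 10 nM GST-GCK, 10 nM FLAG-GKRP, 5 mM glucose, 0.4 mM ATP in Hepes pH 7.6. Normalized to with/without-enzyme DMSO controls.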

[5] = biological target: T1, Hexokinase-4 (Homo sapiens) + Glucokinase regulatory protein (Homo sapiens); test: qHTS assay for inhibitors of recombinant human GCK-GKRP interaction: ADP-Glo assay (AID 743206);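 note: plate controls were DMSO plus enzyme for no effect and no enzyme for full effect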
Summary of the method: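 GST-GCK and FLAG-GKRP (15 nM each in the dispensed mix, with 2 uM S6P) react with 0.4 mM ATP and 5 mM glucose (final) in Hepes pH 7.6 for 60 min at room temperature. ADP is measured by ADP-Glo luminescence.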

[6] = biological target: T1, Hexokinase-4 (Homo sapiens) + Glucokinase regulatory protein (Homo sapiens); test: qHTS assay for inhibitors of recombinant human GCK-GKRP interaction: HTRF assay (AID 743207);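 note: 0% = DMSO with GCK present and -100% = DMSO wells lacking GCK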
Summary of the method: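 After 60 min equilibration at room temperature with anti-FLAG XL665 and anti-GST antibodies, FRET ratio (665/615 nm, excitation 320 nm) was read. Proteins: GST-GCK and FLAG-GKRP, each 5 nM, plus 2 uM S6P, pH 7.1 buffer; GCK-free wells define minimum signal.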

[7] = qHTS Assay for Identifying Gametocytocidal Compounds (AID 743244);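 note: % is set by controls: 0 for no effect and ±100 for the full control effect; actives lower the fluorescent signal which means gametocytes are killed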; conditions: P. falciparum 3D7 stage III-V gametocytes, alamarBlue, 72 h; max response: hits give low values
Summary of the method: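 Compounds are pinned into medium, gametocytes (stage III–V, 3D7, 20,000 cells/well) added, and plates held 72 h at 37 °C in 5% CO2. AlamarBlue follows for 24 h before fluorescence reading.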

T1 sequence (P35557 whole entry, looked up): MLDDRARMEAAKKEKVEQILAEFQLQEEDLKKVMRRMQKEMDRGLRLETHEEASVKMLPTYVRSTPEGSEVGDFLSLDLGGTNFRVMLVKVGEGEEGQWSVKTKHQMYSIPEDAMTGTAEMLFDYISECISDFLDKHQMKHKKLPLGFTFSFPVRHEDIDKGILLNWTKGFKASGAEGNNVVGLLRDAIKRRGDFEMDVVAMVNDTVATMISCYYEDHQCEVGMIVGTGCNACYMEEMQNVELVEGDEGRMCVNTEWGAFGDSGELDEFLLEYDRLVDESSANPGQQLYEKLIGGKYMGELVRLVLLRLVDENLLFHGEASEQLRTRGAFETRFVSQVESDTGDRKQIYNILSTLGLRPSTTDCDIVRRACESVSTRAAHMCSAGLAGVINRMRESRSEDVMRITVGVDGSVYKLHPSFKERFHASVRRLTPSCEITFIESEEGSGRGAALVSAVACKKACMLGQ
T1 sequence (Q14397 whole entry, looked up): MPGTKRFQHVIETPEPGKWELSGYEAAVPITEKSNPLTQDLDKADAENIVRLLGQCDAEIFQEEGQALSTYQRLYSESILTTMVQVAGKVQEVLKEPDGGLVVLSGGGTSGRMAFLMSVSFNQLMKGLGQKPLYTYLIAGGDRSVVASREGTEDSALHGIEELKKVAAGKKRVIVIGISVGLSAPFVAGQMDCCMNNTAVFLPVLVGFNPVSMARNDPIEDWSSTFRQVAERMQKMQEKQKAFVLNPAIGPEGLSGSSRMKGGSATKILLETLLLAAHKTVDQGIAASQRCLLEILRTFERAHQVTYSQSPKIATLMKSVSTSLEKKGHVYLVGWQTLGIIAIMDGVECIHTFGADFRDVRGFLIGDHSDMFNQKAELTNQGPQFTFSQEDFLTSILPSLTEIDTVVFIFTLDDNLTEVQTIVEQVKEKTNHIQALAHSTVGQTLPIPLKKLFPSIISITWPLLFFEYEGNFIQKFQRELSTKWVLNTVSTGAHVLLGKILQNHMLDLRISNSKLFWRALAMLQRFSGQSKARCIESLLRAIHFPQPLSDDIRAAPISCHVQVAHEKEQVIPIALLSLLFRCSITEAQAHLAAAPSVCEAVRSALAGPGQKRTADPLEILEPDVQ

CCN(c1nc(N)c(C(=O)N=C(N)N)nc1Cl)C(C)C
inactive: outcome [1] | Potency [2] | Potency [3] | Potency [4] | Potency [5] | Potency [6]

C=CCN1CCc2c(cc(O)c(O)c2Cl)C(c2ccccc2)C1 (stereo not drawn)
inactive: outcome [1] | Potency [2] | Potency [3] | Potency [4] | Potency [5] | Potency [6]

O=c1[nH]c2cc(Cl)ccc2c(O)c1-c1ccc(Oc2ccccc2)cc1
inactive: outcome [1] | Potency [2] | Potency [3] | Potency [4] | Potency [5] | Potency [6] | max response [7] 17.9%

Nc1ncnc2c1nc(Sc1ccc(Cl)cc1)n2[C@H]1OC2COP(=O)(O)O[C@@H]2C1O (stereo partly drawn)
inactive: outcome [1] | Potency [2] | Potency [3] | Potency [4] | Potency [5] | Potency [6] | max response [7] 39.2%

COc1ccccc1N1CCN(CCCCN2C(=O)c3ccccc3C2=O)CC1
inactive: outcome [1] | Potency [2] | Potency [3] | Potency [4] | Potency [5] | Potency [6] | max response [7] 10.1%

O=C(O)CCC(=O)N1CCCC1C(=O)O (stereo not drawn)
inactive: outcome [1] | Potency [2] | Potency [3] | Potency [4] | Potency [5] | Potency [6] | max response [7] -8.08%

N#Cc1cc([N+](=O)[O-])c2sc(C(N)=O)[n+]([O-])c2c1
inactive: outcome [1] | Potency [2] | Potency [3] | Potency [4] | Potency [5] | Potency [6]

O=[N+]([O-])c1cccc2cn[nH]c12
inactive: outcome [1] | Potency [2] | Potency [3] | Potency [4] | Potency [5] | Potency [6]

O=C(O)C1CCCNC1 (stereo not drawn)
inactive: outcome [1] | Potency [2] | Potency [3] | Potency [4] | Potency [5] | Potency [6] | max response [7] 20.9%

CCCCCCCCCC[Si](C)(C)CCC(=O)NC(Cc1ccc(C)cc1)c1ccccc1 (stereo not drawn)
inactive: outcome [1] | Potency [2] | Potency [3] | Potency [4] | Potency [5] | Potency [6] | max response [7] 13.6%

COc1cc([C@@H]2c3cc4c(cc3[C@H](O)C3COC(=O)[C@@H]32)OCO4)cc(OC)c1OC (stereo partly drawn)
inactive: outcome [1] | Potency [2] | Potency [3] | Potency [4] | Potency [5] | Potency [6]

Nc1nc2[nH]c(=O)cnc2c(=O)[nH]1
inactive: outcome [1] | Potency [2] | Potency [3] | Potency [4] | Potency [5] | Potency [6] | max response [7] 4%

O=c1[nH]c(=O)c2nc3ccccc3nc2[nH]1
inactive: outcome [1] | Potency [2] | Potency [3] | Potency [4] | Potency [5] | Potency [6]

C=C(C)C1CC=C(C(=O)O)CC1 (stereo not drawn)
inactive: outcome [1] | Potency [2] | Potency [3] | Potency [4] | Potency [5] | Potency [6]

C[C@](Cc1ccc(O)c(O)c1)(NN)C(=O)O
inactive: outcome [1] | Potency [2] | Potency [3] | Potency [4] | Potency [5] | Potency [6]

Cn1ccnc1
inactive: outcome [1] | Potency [2] | Potency [3] | Potency [4] | Potency [5] | Potency [6] | max response [7] 14.7%

O=C(O)C1CCNCC1
inactive: outcome [1] | Potency [2] | Potency [3] | Potency [4] | Potency [5] | Potency [6] | max response [7] 10.6%

Oc1cc(O)c2c(c1)O[C@H](c1ccc(O)c(O)c1)[C@@H](O)C2
inactive: outcome [1] | Potency [2] | Potency [3] | Potency [4] | Potency [5] | Potency [6] | max response [7] -4.64%

CCN(CC)CCOC(=O)c1cc(Cl)c(N)cc1OC
inactive: outcome [1] | Potency [2] | Potency [3] | Potency [4] | Potency [5] | Potency [6] | max response [7] 40.4%

NC(N)=[N+]1CCc2ccccc2C1
inactive: outcome [1] | Potency [2] | Potency [3] | Potency [4] | Potency [5] | Potency [6] | max response [7] -3.89%

COC(=O)C(C)(N)Cc1ccc(O)cc1 (stereo not drawn)
inactive: outcome [1] | Potency [2] | Potency [3] | Potency [4] | Potency [5] | Potency [6] | max response [7] 7.17%

[Li+]
inactive: outcome [1] | Potency [2] | Potency [3] | Potency [4] | Potency [5] | Potency [6] | max response [7] 24.7%

CSC(=N)N
inactive: Potency [2] | Potency [3] | Potency [4] | Potency [5] | Potency [6] | max response [7] 32.5%

CN(C)CCC(c1ccc(Br)cc1)c1ccccn1 (stereo not drawn)
inactive: Potency [4] | Potency [5] | Potency [6] | max response [7] 11.9%

NC(Cc1cccc(-c2ccccc2CP(=O)(O)O)c1)C(=O)O (stereo not drawn)
inactive: outcome [1] | Potency [2] | Potency [3] | Potency [4] | Potency [5] | Potency [6] | max response [7] 13.4%

C=C1C[C@@]23CC[C@H]4[C@@](C)(CCC[C@@]4(C)C(=O)OC4OC(CO)C(O)C(O)C4O)[C@@H]2CC[C@]1(OC1OC(CO)C(O)C(O)C1OC1OC(CO)C(O)C(O)C1O)C3 (stereo partly drawn)
inactive: Potency [2] | Potency [3] | Potency [4] | Potency [5] | Potency [6]

O=S(=O)(c1cccc2c(Cl)cccc12)N1CCCNCC1
inactive: Potency [2] | Potency [3] | Potency [4] | Potency [5]

NC(=O)CNCCC(c1ccccc1)c1ccccc1
inactive: Potency [2] | Potency [3] | Potency [4] | Potency [5]

O=C(O)CCC/C=C\C[C@@H]1[C@@H](/C=C/[C@H](O)C2Cc3ccccc3C2)[C@@H](F)C[C@@H]1O
inactive: outcome [1] | Potency [3] | Potency [4] | Potency [5] | Potency [6] | max response [7] -7.09%

COc1ccc2c(c1)c(CC(=O)O)c(C)n2Cc1ccc(Cl)cc1
inactive: outcome [1] | Potency [3] | Potency [4] | Potency [5] | Potency [6] | max response [7] -11.4%
